Assay outcomes (PubChem BioAssay)
In the library only some 2.2% were active in any assay of this set; here they are far more common.
Nrf2 block: Nrf2 pathway inhibition. A549 ARE-Fluc reporter, luciferase luminescence, 18-24 h. hit rate 2.1% among 360,000. Potency, µM (top dose mostly 46 µM), actives largely listed as inhibitors; note: nearly all actives have a fitted effect of over 60% in size
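Cells were seeded and rested 2 h, then exposed to compounds for 18-24 h. CellTiter-Fluor was read first as a viability measure. BugLite was added 15 min before the final luminescent read of ARE-luciferase activity in A549 cells.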
A549 tox-1: A549 cytotoxicity, counter-screen for Nrf2 inhibitors. A549 ARE-Fluc cells, CellTiter-Fluor viability, 18-24 h. Potency, µM (highest dose often 46 µM), actives largely listed as inhibitors. hit rate 0.16% among 390,000
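A549 ARE-Fluc cells in 5% FBS OPTI-MEM, 5000 cells/well, rested 2 h then exposed to compounds in concentration-response for 18-24 h at 37 °C. Viability by CellTiter-Fluor fluorescence (Ex 405/Em 525) after 30 min; luciferase luminescence (BugLite, 15 min, RT) read afterwards.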
Nrf2 activator: activators of Nrf2 (ARE) signaling | Potency, µM (titrated, usually from 46.1 µM), most hits filed as activators | AREc32 ARE-luciferase reporter (MCF7-derived line), luminescence, 24 h | hit rate 0.31% among 410,000; note: nearly all actives have a fitted effect of over 65% in size
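Steps: seed AREc32_Fluc cells (1000/well, 5% FBS OPTI-MEM); incubate overnight at 37 deg C; add 23 nL compound; incubate 24 hr; add Steady-Glo; hold 30 min RT; read luminescence.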
Pin1 inh: inhibitors of human Pin1; hit rate 0.009% among 390,000; Potency, µM (doses to about 115 µM), hits mostly inhibitors; Pin1 FP peptide displacement, HiFluor488, 10 min; Q13526; AID 504891; active = well fitted inhibition curve with a large enough effect in the polarisation, with a control signal flat, not every such curve was filed as active; inconclusive = small, poorly fitted or top-dose-only effect, or effect the other way, or a change in a side signal; inactive = no such curve, though single readings can be large or run the other way; the % refers to the polarisation
FLuc counter 3: counter-screen for Nrf2 inhibitors: firefly luciferase enzyme inhibition. Potency, µM (titrated, usually from 57.5 µM), most hits filed as inhibitors. AID 720522. hit rate 4% among 1,400. purified firefly luciferase, luminescence inhibition. shares compounds with Nrf2 block; note: nearly all actives have a fitted effect of over 65% in size
Target sequence (P08659 whole entry, looked up): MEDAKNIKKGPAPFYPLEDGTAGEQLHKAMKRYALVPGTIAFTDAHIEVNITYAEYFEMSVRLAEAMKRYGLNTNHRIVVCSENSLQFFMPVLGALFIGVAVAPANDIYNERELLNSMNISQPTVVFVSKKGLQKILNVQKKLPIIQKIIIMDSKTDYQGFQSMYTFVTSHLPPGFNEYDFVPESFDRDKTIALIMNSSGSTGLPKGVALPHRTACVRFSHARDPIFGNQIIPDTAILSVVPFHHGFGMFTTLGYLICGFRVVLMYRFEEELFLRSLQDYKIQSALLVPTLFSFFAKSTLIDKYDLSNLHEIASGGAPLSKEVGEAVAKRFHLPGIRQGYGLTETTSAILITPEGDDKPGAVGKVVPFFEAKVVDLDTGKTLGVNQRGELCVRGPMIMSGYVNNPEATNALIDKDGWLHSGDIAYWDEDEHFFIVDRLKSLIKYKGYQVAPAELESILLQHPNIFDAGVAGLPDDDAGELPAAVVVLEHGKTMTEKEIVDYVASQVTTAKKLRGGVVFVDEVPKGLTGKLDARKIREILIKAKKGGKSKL
A549 tox-2: counter-screen for Nrf2 inhibitors: cytotoxicity in A549 ARE cells | shares compounds with Nrf2 block | A549 ARE-Fluc cells, cytotoxicity counterscreen | Potency, µM (top dose mostly 46.1 µM), most hits filed as inhibitors | hit rate 2% among 1,400 | AID 720523;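 note: cells exposed to compounds for 18 to 24 hours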
Nrf2 ARE inh: reduces Nrf2 ARE reporter signal in A549 cells; shares compounds with Nrf2 block; Potency, µM (doses to about 46.1 µM), hits mostly inhibitors; A549 ARE-firefly luciferase reporter, luminescence; hit rate 74% among 1,400; note: nearly all actives have a fitted effect of over 65% in size
Each line names hits and unclear results; the compound was inactive in the other large screens (follow-up assays come after a bar, where shown). Unless noted, calls come from the whole dose curve; as a rule, active = well fitted curve in the direction sought with a large enough effect; inconclusive = small, poorly fitted or top-dose-only effect, or another doubt; inactive = no such curve, though single readings can be large; an effect the other way counts as inactive or inconclusive.

COc1cc2c(NC3CCN(C(C)C)CC3)nc(N3CCCN(C)CC3)nc2cc1OCCOCCN(C)C	none (no result: Nrf2 block, A549 tox-1, Nrf2 activator, Pin1 inh) | FLuc counter 3 inactive | A549 tox-2 inactive | Nrf2 ARE inh 6.5µM
COc1ccc(-c2nnc(NC(=O)c3ccc([N+](=O)[O-])o3)o2)c(OC)c1	Nrf2 block inconclusive, A549 tox-1 inconclusive, Nrf2 activator inconclusive
COc1ccc(NS(=O)(=O)c2ccc(NC(=O)c3ccc(N(C)S(C)(=O)=O)cc3)cc2)c(OC)c1	Nrf2 block 1.8µM | FLuc counter 3 inactive | A549 tox-2 inactive | Nrf2 ARE inh 2.6µM
Cc1ccc2c(c1)S/C(=C/c1ccc[n+](CCO)c1)N2C	Nrf2 block 1.2µM | FLuc counter 3 inactive | A549 tox-2 inactive | Nrf2 ARE inh 5.8µM
COc1cc(C(=O)NCc2cccnc2)ccc1OCC(=O)Nc1cccc(C(F)(F)F)c1	Nrf2 block 6.5µM | FLuc counter 3 inactive | A549 tox-2 inactive | Nrf2 ARE inh 16µM
O=C(NN=C1C2CC3CC(C2)CC1C3)c1ccncc1	none
COc1ccc(-c2cc(-c3ccccc3)nc3c2COc2ccccc2-3)cc1	none
O=C(Cc1n[nH]c(=O)c2ccccc12)Nc1cccc(S(=O)(=O)N2CCCCCC2)c1	Nrf2 block 9.2µM | FLuc counter 3 inactive | A549 tox-2 inactive | Nrf2 ARE inh 9.2µM
CC(=O)Nc1nn(C)c2nc3cc(C)ccc3cc12	none
N#Cc1ccc(N2CCN(c3ccc(F)cc3)CC2)cc1	Nrf2 block inconclusive | FLuc counter 3 inactive | A549 tox-2 inactive | Nrf2 ARE inh inactive
O=C(CC1N=C2c3ccccc3N=C(SCc3ccc(Cl)cc3)N2C1=O)NCCc1ccccc1 (stereo not drawn)	A549 tox-1 inconclusive, Pin1 inh inconclusive (no result: Nrf2 block)
FC(F)(F)c1cnc(N2CCC(=NOCc3ccc(Cl)cc3)CC2)c(Cl)c1	Nrf2 block 8.2µM | FLuc counter 3 inactive | A549 tox-2 inactive | Nrf2 ARE inh inactive
COc1ccc2c(c1)c(C)cc[n+]2Cc1ccccc1	Nrf2 block 6.5µM | FLuc counter 3 inactive | A549 tox-2 inactive | Nrf2 ARE inh 10µM
Cc1ccc(S(=O)(=O)NCc2ccncc2)cc1C	Nrf2 block 2.3µM | FLuc counter 3 inactive | A549 tox-2 inactive | Nrf2 ARE inh 2.1µM
CSc1ccc(CN(C)C(=O)c2cccc(S(=O)(=O)N3CCN(Cc4ccccc4)CC3)c2)cc1	Nrf2 block 5.8µM | FLuc counter 3 inactive | A549 tox-2 inactive | Nrf2 ARE inh inconclusive
O=C(NCC(c1ccc2c(c1)OCO2)N1CCN(c2ccccc2)CC1)c1ccccc1 (stereo not drawn)	none (no result: Nrf2 block)
COc1ccc(NC(=O)c2ccc(-c3ccc([N+](=O)[O-])cc3)o2)cc1	none
COc1ccccc1CN(C)C(=O)c1cccc(S(=O)(=O)N2CCN(Cc3ccccc3)CC2)c1	none
COc1ccc2c(c1)CCc1c(C(=O)Nc3c(C)nn(Cc4ccc(Cl)c(Cl)c4)c3C)noc1-2	Nrf2 block 4.6µM | FLuc counter 3 inactive | A549 tox-2 inactive | Nrf2 ARE inh 9.2µM
COc1ccc(C(=O)O/N=C(\C)c2nccs2)cc1	Nrf2 block inconclusive
CN1CCCC2(CCCN(Cc3nc(Cc4cccc(C(F)(F)F)c4)no3)C2)C1 (stereo not drawn)	none
CCC1=Nc2cc(C(=O)NCc3ccccc3Cl)ccc2Sc2ccc(C)cc21	none (no result: Nrf2 block)
Cc1noc(/C=C/c2ccccc2F)c1S(=O)(=O)N1CCC(C(=O)N2CCOc3ccccc32)CC1	none (no result: Nrf2 block)
Cc1cc2occ(CC(=O)N(C)CC(=O)Nc3c(C)cccc3C)c2cc1C	none
COc1cc(-c2nc3n(n2)C(c2ccc(F)cc2)C(C(N)=O)=C(C)N3)cc(OC)c1OC (stereo not drawn)	none
Cc1cc(Cl)c(S(=O)(=O)NC2CCCC2)cc1OCC(=O)NC1CCCCC1	Nrf2 block 6.5µM | FLuc counter 3 inactive | A549 tox-2 inactive | Nrf2 ARE inh 7.3µM
CC(C)(C)OC(=O)NCc1nnc(-c2cc3ccccc3[nH]2)o1	Nrf2 block inconclusive (no result: Nrf2 activator)
COc1cc2nc(N3CCN(C(=O)C4CCCO4)CC3)nc(N)c2cc1OC (stereo not drawn)	Nrf2 block inconclusive
O=C(CSc1nnc(NC(=O)c2ccc(F)cc2)s1)NCc1ccco1	Nrf2 block inconclusive
